# Compounds with a hit are over-represented: about 10% of the library has one in this group of screens.
# Pf growth 96h – P. falciparum growth inhibition at 96 hours | P. falciparum luciferase reporter growth, 96 h | Potency, µM (highest dose often 28.7 µM), actives largely listed as inhibitors | 6.9% of 320,000 active; active = well fitted inhibition curve with a large enough effect; inconclusive = small, poorly fitted or top-dose-only effect, or another doubt; inactive = no such curve, though single readings can be large or run the other way
#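 Erythrocytes infected with luciferase-expressing P. falciparum were dispensed at 2% hematocrit and 0.05% parasitemia (final), then incubated with compounds 96 hours at 37 C in 5% CO2. Luminescence after detection reagent addition reported growth.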
# Pf growth 48h – inhibits P. falciparum growth in the first generation, 48 h; 5.9% of 310,000 active; Potency, µM (doses to about 28.7 µM), usual class: inhibitors; P. falciparum luciferase growth in erythrocytes, 48 h; AID 504832; active = well fitted inhibition curve with a large enough effect; inconclusive = small, poorly fitted or top-dose-only effect, or another doubt; inactive = no such curve, though single readings can be large or run the other way
#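 Here the parasites carry a stable luciferase gene and grow inside erythrocytes in Albumax-based RPMI medium with compound for one erythrocytic cycle. Activity is scored as loss of luminescent signal.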
# NS1 inh – blocks influenza NS1 protein function; Potency, µM (highest dose often 46.1 µM); 0.4% of 270,000 active; also: actives are rising curves; nearly all actives have a fitted effect of over 50% in size
#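 A cell-based growth assay was used: compounds that relieve NS1-induced slow growth of budding yeast raise OD600. Assay medium was yeast nitrogen base with ammonium sulphate and -URA supplement, pH 6.0, with 2% galactose.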
# SARS PLP yeast – SARS-CoV PLP inhibition in yeast | S. cerevisiae expressing SARS-CoV PLpro, growth rescue | Potency, µM (series often up to 32.9 µM), most hits filed as activators | 0.19% of 330,000 active; also: nearly all actives have a fitted effect of over 55% in size
# A number is an active result; - = inactive; ? = inconclusive; . = no result given. Unless noted, calls follow the shape of the full dose curve.
SMILES,Pf growth 96h,Pf growth 48h,NS1 inh,SARS PLP yeast
C#CCOCCOCCOCCNc1nc(N2CCN(C(=O)CCCCCCCCCCNC(=O)Cn3cc(C[C@@H](C)O)nn3)CC2)nc(N2CCN(C(=O)CCCCCCCCCCNC(=O)[C@H](CCCCN)n3cc(CCCC(=O)O)nn3)CC2)n1,?,5.2µM,.,-
CCCOc1ccc(NC(=O)CC2C(=O)N(CC)C(=S)N2CCCN2CCN(Cc3ccccc3)CC2)cc1 (stereo unspecified),4.1µM,?,.,-
Cc1ccc(NC(=O)CSc2nc3ccc(Nc4nc(N5CCOCC5)nc(N5CCOCC5)n4)cc3s2)cc1,?,?,-,-
C/C(=N\Nc1ncnc2sc(C)c(C)c12)c1ccccn1,0.046µM,0.17µM,-,-
Cc1ccc(N(C)S(=O)(=O)c2ccc3c(c2)NC(=O)C(C)S3)cc1 (stereo unspecified),?,3.29µM,-,-
O=C(c1ccc(-c2ccccc2)cc1)N1CCN(c2ccccc2F)CC1,-,-,-,-
NCC(=O)Nc1ccccc1,.,.,-,.
O=C(OCC(=O)N1CCOCC1)c1cccc(S(=O)(=O)N2CCCc3ccccc32)c1,-,-,-,-
CC(=O)c1cccc(NC(=O)C2CCCCC2)c1,1.5µM,-,-,-
CC1CCN(c2c(NCc3ccc(C(=O)NCCc4ccc(Cl)cc4)cc3)c(=O)c2=O)CC1,8.3µM,?,-,-
CCOC(=O)c1c(-c2ccccc2)oc2ccc(OCC)cc12,-,-,-,-
CC(=O)Nc1ccc(NC(=O)CSC2=NCCS2)cc1,-,-,-,-
COc1ccc(N(CC(=O)NCc2ccco2)S(=O)(=O)c2ccc(OC)c(OC)c2)cc1,14.7µM,.,-,-
CC(=O)Oc1ccc(C(=O)Nc2cccc(C(=O)NC(C)(C)C)c2)cc1,5.2µM,-,.,-
OC(CNC1CCCCCC1)COc1cccc2ccccc12 (stereo unspecified),2.1µM,1.7µM,-,-
O=C(NCc1ccccn1)c1c(-c2ccccc2)sc2ccccc12,.,.,.,-
CCOC(=O)C1C(=O)C=C(c2ccc(C)cc2)CC1c1ccco1 (stereo unspecified),-,?,-,-
CC(C)CCSc1nc(N)c(C#N)cc1C#N,-,12µM,-,-
COc1ccc(/C=C(/NC(=O)c2ccccc2)C(=O)N2CCCC2)cc1,-,-,-,-
O=C(Nc1ccccc1C(F)(F)F)c1cc(-c2cccc(O)c2)on1,10.4µM,-,-,-
Cc1c(C)c2c(OCC(=O)NCc3ccncc3)cc3c(c2oc1=O)CCC(C)(C)O3,2.9µM,?,-,-
Cc1ccccc1C(=O)Nc1ccc(-c2nc3ccc(C(=O)c4ccccc4)cc3[nH]2)cc1,?,8.3µM,-,-
O=c1cc(N2CCCCC2)c(-c2ccccc2)nn1Cc1cccc(Cl)c1,?,?,-,-
COc1ccc(S(=O)(=O)N2CCOC23CCN(S(=O)(=O)c2ccc(Cl)cc2)CC3)cc1,?,12µM,.,-
O=C(c1cc(-c2ccc(Br)cc2)nc2ccccc12)N1CCN(c2ccccc2O)CC1,5.9µM,5.9µM,.,-
SMILES,Pf growth 96h,Pf growth 48h,NS1 inh,SARS PLP yeast
CC1COC(C)(CC(=O)NN2C(=O)c3ccccc3C2=O)O1 (stereo unspecified),2.6µM,-,-,-
COCCNC(=O)c1ccc2c(=O)n(CCOC)c(=O)[nH]c2c1,-,-,-,-
CN1[C@@H](c2ccccc2)CC(=NO)C[C@H]1c1ccccc1,.,.,-,.
O=C(NCc1ccc2c(c1)OCO2)C1CCN(S(=O)(=O)N2CCOCC2)CC1,3.7µM,-,-,-
OC(CNCc1ccco1)Cn1c2ccccc2c2ccccc21 (stereo unspecified),-,2.3µM,-,-
COc1ccc(-c2ncncc2-c2ccccc2)c(O)c1,?,?,-,-
COc1cc(C2c3[nH]c4ccccc4c3C[C@H]3C(=O)N(CCO)CC(=O)N23)cc(OC)c1OC (stereo partly specified),-,?,-,-
O=C(O)c1ccc2c(c1)S(=O)(=O)c1cc(Cl)ccc1C2=O,-,-,.,-
COc1cc(Cl)c(C)cc1NC(=O)c1ccc2c(SCC(=O)O)c3c(nc2c1)CCCC3,-,?,.,-
CCc1ccc(-c2cn(-c3nc(C)cc(C)n3)c(=N)o2)cc1,10µM,?,-,-
COC(=O)NC(NC(=S)Nc1ccccc1OC)C(Cl)(Cl)Cl (stereo unspecified),?,?,-,-
O=C(CCNC(=O)c1ccc(Cl)cc1)Nc1ccc(S(=O)(=O)N2CCCCC2)cc1,-,-,.,-
NS(=O)(=O)c1ccc(N/N=C/c2cn(-c3ccccc3)nc2-c2ccccc2)c([N+](=O)[O-])c1,?,4.1µM,-,-
COC(=O)C1=C(C(=O)OC)[C@@H]2N(C)c3ccc(OC)cc3[C@@]23C[C@@H](C(=O)OC)N(C(=O)c2cccs2)C3=N1,-,-,-,-
O=C(CCC(=O)Nc1ccc(F)cc1)N/N=C/c1cc([N+](=O)[O-])ccc1O,-,?,.,-
Cc1cccc(NS(=O)(=O)c2cccc(C(=O)N3CCN(S(=O)(=O)c4ccccc4)CC3)c2)c1,11.7µM,?,.,-
O=C1CC(N(CCc2ccccc2)C(=S)Nc2cc(Cl)ccc2Cl)C(=O)N1c1c(Cl)cccc1Cl (stereo unspecified),10µM,?,?,-
Cc1ccccc1OCC(=O)NNC(=O)C1CC(=O)N(c2ccc3c(c2)OCCO3)C1 (stereo unspecified),?,-,.,-
CN(c1ccccc1)S(=O)(=O)c1ccc(C(=O)NNC(=O)c2ccccc2F)cc1,?,-,.,-
CCN(CCNC(=O)C1CCCN(Cc2nc(-c3ccc(OC)cc3)oc2C)C1)c1ccccc1 (stereo unspecified),-,5.2µM,-,-
O=C1CCc2cc(S(=O)(=O)Nc3ccc(F)cc3)cc3c2N1CC3,-,-,.,-
C[C@H]1CCCC=CC2C[C@H](OC(=O)CN(C)C)C[C@@H]2[C@@H](O)/C=C\C(=O)O1 (stereo partly specified),.,.,-,.
CCOC(=O)c1cc(C)sc1NC(=O)CSc1nnnn1C,1.65µM,-,-,-
CCCc1nc(-c2cc3ccc(C)cc3[nH]c2=O)no1,3.7µM,-,-,-
